TDP1 cell noCPT – qHTS for Inhibitors of human tyrosyl-DNA phosphodiesterase 1 (TDP1): qHTS in cells in absence of CPT. DT40 Tdp1-/- hTDP1 cells, no CPT, ATP luminescence, 48 h. Potency, µM (titrated, usually from 46.2 µM), inactives show at the highest dose activity change, negative = growth inhibition, actives largely listed as inhibitors. 15% of 420,000 active. AID 686978, 2013; also: potency is read from the fitted curve at half-maximal effect; nearly all actives have a fitted effect of over 55% in size
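Camptothecin absent (DMSO only). Human TDP1-complemented DT40 knockout cells, 400 cells/well, 37 °C for minimum 48 hr; ATP measured via CellTiter-Glo, 30 min dark incubation, luminescence.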
HT1080 IDH1KD tx – kills HT-1080 cells with IDH1 knockdown | HT-1080 IDH1 knockdown viability, ATP luminescence, 48 h | Potency, µM (doses to about 46.1 µM), without a hit: at the highest dose activity, negative = toxicity, hits mostly cytotoxic | 2% of 360,000 active;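 also: potency is read from the fitted curve at half-maximal effect; 0% = DMSO wells and -100% = cell-free medium wells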
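Using the IDH1-knockdown HT-1080 line run in the same batch and compound series as the NT line, viability after 48 h at 37 °C was determined by CellTiter-Glo luminescence and expressed as % activity.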
DT40 TDP1 CPT – growth inhibition of DT40 Tdp1-/-;hTDP1 cells with camptothecin (screen for TDP1 inhibitors). chicken DT40 Tdp1-/-;hTDP1 cells + 20 nM CPT, ATP luminescence, 48 h. Potency, µM (top dose mostly 46.2 µM), without a hit: top-dose activity change, negative = growth inhibition, usual class: inhibitors. 12% of 420,000 active; also: potency is read from the fitted curve at half-maximal effect; nearly all actives have a fitted effect of over 55% in size
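Chicken DT40 Tdp1-/- cells complemented with human TDP1, 400 cells/well, exposed to compounds plus 20 nM camptothecin for at least 48 h at 37 C; viability read as ATP content by CellTiter-Glo luminescence.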
ELG1 DNA repair – inhibitors of ELG1-dependent DNA repair in HEK293T cells; HEK293T ELG1-luciferase reporter, luminescence, 16 h; DNA damage induced by 5-fluorouridine; Potency, µM (titrated, usually from 46.1 µM), inactives show at the top dose activity change, negative = inhibition, hits mostly inhibitors; 2.3% of 330,000 active; AID 504467; also: potency is read from the fitted curve at half-maximal effect; nearly all actives have a fitted effect of over 55% in size
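Step one: seed 2,000 cells per well. Step two: pin-transfer compound or DMSO alongside 5-fluorouridine. Step three: incubate 16 hr, 37 °C, 5% CO2. Step four: add ONE-Glo, wait 30 min, read luminescence.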
HT1080NT lethal – kills 2HG-producing HT-1080-NT fibrosarcoma cells; HT-1080-NT fibrosarcoma viability, CellTiter-Glo ATP luminescence, 48 h; Potency, µM (doses to about 46.1 µM), without a hit: at the top dose activity, negative = less viability, usual class: cytotoxic; 1.6% of 360,000 active; AID 686970;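 also: NT is the 2HG producing partner of a matched IDH1 knockdown line; potency is read from the fitted curve at half-maximal effect; 0% = DMSO-treated cells and -100% = media-only wells without cells; nearly all actives have a fitted effect of over 55% in size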
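Toxicity toward the 2HG-producing NT line was scored as %Activity, normalised to DMSO and no-cell wells, from CellTiter-Glo luminescence after 48 hours' treatment.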
IL1B secr inh – blocks inflammasome-driven IL-1 beta release; THP-1 LPS/ATP IL-1B secretion, AlphaLISA, 16 h; stronger effect = lower value; activity change, % at 57.5 µM; 4.7% of 360,000 active; AID 743279; in the data active = activity change below about -50%; inconclusive = mostly about -30% to -49%
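THP-1 cells pretreated 1 hr with compounds (up to 57.5 uM final), then stimulated with LPS (250 ng/mL final) plus ATP (1.25 mM final); secreted IL-1B measured by AlphaLISA after 16 hr, decreased signal indicating inhibition.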
Active calls of the source: *. An excerpt weighted towards active compounds, which were near 19% of everything screened. Unless noted, calls follow the shape of the dose curve; as a rule, active = well fitted curve in the direction sought with a large enough effect; inconclusive = small, poorly fitted or top-dose-only effect, or another doubt; inactive = no such curve, though single readings can be large; an effect the other way counts as inactive or inconclusive. Unless noted, % is scaled to controls: 0 for no effect and ±100 for the full control effect.

`COc1ccc(C(=O)N2CCN(c3ccccc3)CC2)cc1S(=O)(=O)N1CCCC1` gave TDP1 cell noCPT -25%, HT1080 IDH1KD tx 19%, DT40 TDP1 CPT -27%, ELG1 DNA repair -3%, HT1080NT lethal 1% and IL1B secr inh inactive.
CN(C(=O)Cn1nc(C(=O)O)c2ccccc2c1=O)C1CCCCC1 was read as TDP1 cell noCPT 3%, HT1080 IDH1KD tx 1%, DT40 TDP1 CPT 14%, ELG1 DNA repair 16%, HT1080NT lethal 2% and IL1B secr inh 19.
`O=C(Nc1ccc(N2CCOCC2)cc1)C1CC(O)CN1S(=O)(=O)c1ccc(Cl)cc1` (configuration not stated) gave TDP1 cell noCPT -18%, HT1080 IDH1KD tx -2%, DT40 TDP1 CPT -23%, ELG1 DNA repair 8%, HT1080NT lethal -6% and IL1B secr inh 3.
COc1ccc(CN2CCN(CCCc3ccccc3)C(CCO)C2)cc1OC (configuration not stated) was read as TDP1 cell noCPT -22%, HT1080 IDH1KD tx -3%, DT40 TDP1 CPT 2%, ELG1 DNA repair -14%, HT1080NT lethal 2% and IL1B secr inh -13.
Screening CS(=O)(=O)c1ccc(NC(=O)CCCc2nc3ccccc3c(=O)[nH]2)cc1 returned TDP1 cell noCPT -21%, HT1080 IDH1KD tx 7%, DT40 TDP1 CPT 1%, ELG1 DNA repair 0%, HT1080NT lethal 4% and IL1B secr inh 6.
For O=C(O)c1cccc(S(=O)(=O)N(Cc2ccccc2)c2ccc(Cl)cc2)c1 the results were TDP1 cell noCPT 1%, HT1080 IDH1KD tx -9%, DT40 TDP1 CPT 12%, ELG1 DNA repair -1%, HT1080NT lethal -14% and IL1B secr inh 25.
For Cc1cc(C)c(NC(=O)CNC(=O)CN(C)Cc2ccc(Br)s2)c(C)c1 the results were TDP1 cell noCPT inconclusive, HT1080 IDH1KD tx 6%, DT40 TDP1 CPT inconclusive, ELG1 DNA repair -5%, HT1080NT lethal 4% and IL1B secr inh -2.
`CCOc1ccc2nc(SCCNS(=O)(=O)c3ccccc3)sc2c1` gave TDP1 cell noCPT 16µM*, HT1080 IDH1KD tx inconclusive, DT40 TDP1 CPT -28%, ELG1 DNA repair inconclusive, HT1080NT lethal inconclusive and IL1B secr inh -68*.
For CCN(C(=O)COC(=O)c1ccc2c(=O)n3c(nc2c1)CCC3)C1CCS(=O)(=O)C1 (configuration not stated) the results were TDP1 cell noCPT 2%, HT1080 IDH1KD tx 15%, DT40 TDP1 CPT 0%, ELG1 DNA repair 6%, HT1080NT lethal 21% and IL1B secr inh -2.
Screening C=CCSc1nc2c(c(=O)[nH]c(=O)n2C)n1C(C)C returned TDP1 cell noCPT -26%, HT1080 IDH1KD tx -2%, DT40 TDP1 CPT -7%, ELG1 DNA repair 13%, HT1080NT lethal -8% and IL1B secr inh 21.
Screening CCOc1cc(N2CCOCC2)c(OCC)cc1NC(=O)C1CCCC1 returned TDP1 cell noCPT 29µM*, HT1080 IDH1KD tx 3%, DT40 TDP1 CPT inconclusive, ELG1 DNA repair -19%, HT1080NT lethal 4% and IL1B secr inh 0.
Screening O=C(CC12CC3CC(CC(C3)C1)C2)N/N=C/c1ccc([N+](=O)[O-])o1 returned TDP1 cell noCPT 23µM*, HT1080 IDH1KD tx inconclusive, DT40 TDP1 CPT 9.2µM*, ELG1 DNA repair inconclusive, HT1080NT lethal inconclusive and IL1B secr inh inconclusive.
O=C(O)CSCC(=O)N1CCCN(c2ccc(C(F)(F)F)cn2)CC1 was read as TDP1 cell noCPT 1%, HT1080 IDH1KD tx 6%, DT40 TDP1 CPT 16%, ELG1 DNA repair -2%, HT1080NT lethal 3% and IL1B secr inh 27.
COCCN(C(=O)c1ccc(OC2CCN(S(=O)(=O)N(C)C)CC2)cc1)C(C)C was read as TDP1 cell noCPT 13µM*, HT1080 IDH1KD tx -8%, DT40 TDP1 CPT inconclusive, ELG1 DNA repair -6%, HT1080NT lethal 1% and IL1B secr inh 31.
`Cc1noc(C)c1NC(=O)Nc1ccc2c(c1)C(=O)N([C@H](C)CO)C[C@H](C)[C@H](CN(C)C)O2` gave TDP1 cell noCPT -10%, HT1080 IDH1KD tx -4%, DT40 TDP1 CPT 5%, ELG1 DNA repair inconclusive, HT1080NT lethal -1% and IL1B secr inh -1.
CCOC(=O)C1=C(C)N(C)C(=O)NC1c1cccc([N+](=O)[O-])c1 (configuration not stated) was read as TDP1 cell noCPT 0%, HT1080 IDH1KD tx -1%, DT40 TDP1 CPT -29%, HT1080NT lethal 12% and IL1B secr inh -3.
`Cc1cccc(NCc2cccc3ccccc23)n1` gave TDP1 cell noCPT inconclusive, HT1080 IDH1KD tx 3%, DT40 TDP1 CPT -16%, ELG1 DNA repair 28%, HT1080NT lethal 5% and IL1B secr inh 7.
Cc1ccc(C(c2nnnn2Cc2cccs2)N2CCN(Cc3ccc4c(c3)OCO4)CC2)cc1 (configuration not stated) was read as TDP1 cell noCPT 9.2µM*, HT1080 IDH1KD tx inconclusive, DT40 TDP1 CPT 7.3µM*, ELG1 DNA repair -20%, HT1080NT lethal -18% and IL1B secr inh -64*.
For CN1CCN(Cc2c(O)ccc3cc(-c4ccc(Cl)cc4)c(=O)oc23)CC1 the results were TDP1 cell noCPT inconclusive and DT40 TDP1 CPT 23µM*.
Screening Ic1ccc(Nc2nc(NCCN3CCOCC3)nc(N3CCOCC3)n2)cc1 returned TDP1 cell noCPT 2.8µM* and DT40 TDP1 CPT 5µM*.
`O=c1[nH]c2c(-c3nc(-c4ccc(F)cc4)cs3)c(O)cn2c2ccc(Br)cc12` gave TDP1 cell noCPT -10% and DT40 TDP1 CPT -25%.
For CCCNC(=O)C1(C)CCCN(Cc2csc3ccccc23)C1 (configuration not stated) the results were TDP1 cell noCPT inconclusive, HT1080 IDH1KD tx -26%, DT40 TDP1 CPT inconclusive, HT1080NT lethal -11% and IL1B secr inh 23.
